Source: PubChem BioAssay (Tox21)
The source made the active and inactive calls. A call without a number means that no potency is given here. The call rests on the fitted dose curve; in most records, active means well fitted curve in the direction sought with a large enough effect in the repeat runs; inconclusive means weak or mixed curves; inactive means flat fitted curve, though single readings scatter.

Experiment: qHTS assay to test for compound auto fluorescence at 535 nm (green) in HepG2 cells (AID 720675)
Settings: green autofluorescence 485/535 nm, 1 h; series mostly up to 46 µM
Source text: National Center for Advancing Translational Sciences [NCATS]
NIH Chemical Genomics Center [NCGC]
U.S. Environmental Protection Agency [EPA]
National Institutes of Environmental Health Sciences [NIEHS]
National Toxicology Program [NTP]
U.S. Food and Drug Administration [FDA]
Compound auto fluorescence often interferes with screening of the compound library against various biological targets and signaling pathways. Some of these compounds may have fluorophoric properties. Such properties may interfere with the assay outputs resulting in false positives and/or negatives. To decrease such complications and ensure the compound activities are relevant in terms of biological response, the Tox21 10K compound library was screened for auto fluorescence.
From the fluorophores used as reporter signals in our screening assays, the auto fluorescence equivalencies of compounds against three fluorophores have been evaluated: Triamterene, Fluorescein and Rose Bengal sodium for blue, green and red fluorescence, respectively. The fluorescence intensities were measured using Excitation/Emission wavelengths at 405/460nm, 485/535nm and 540/590nm for blue, green and red labels, respectively. This assay includes the green fluorescence data.
Tox21 Assay Protocol Summary:
2,000 HepG2 cells in 5 uL of culture medium (MEM containing 10% FBS) per well were dispensed into black wall/clear bottom 1536-well plates using a Multidrop Combi Dispenser (ThermoFisher Scientific, Waltham, MA). The assay plates were incubated overnight at 37 C to allow cell attachment to the well bottom, followed by the transfer of 23 nL compound or DMSO vehicle by a pintool work station (Kalypsys , San Diego, CA). After the assay plates were incubated for 1 hr at 37 C and 5% CO2, fluorescence intensities in the assay plates were measured by an Envision (PerkinElmer, Shelton, CT) plate reader using three labels for measuring blue, green and red fluorescence at […] 460, 535 and 590 nm respectively.

Row | Compound | Potency
1 | CN1CCC(OC(=O)C(Oc2ccc(Cl)cc2)Oc2ccc(Cl)cc2)CC1 | inactive
2 | CC(=C\c1ccccc1)/C=C1/SC(=S)N(CC(=O)O)C1=O | inactive
3 | NC(N)=NCC1COc2ccccc2O1 (stereo not given) | inactive
4 | c1ccc2c(CCC3CCNCC3)c[nH]c2c1 | inactive
5 | CC(=O)N[C@@H]([C@@H](O)[C@H](O)[C@H](O)CO)[C@@H](O)CC(=O)C(=O)O | inactive
6 | O=P(O)(O)OC(Cn1cncn1)(Cn1cncn1)c1ccc(F)cc1F | inactive
7 | CC(NNC(=O)c1ccccc1)c1ccccc1 (stereo not given) | inactive
8 | CCOC(=O)[C@H](CCc1ccccc1)N[C@@H](C)C(=O)N1CC2(C[C@H]1C(=O)O)SCCS2 | inactive
9 | CCCCC(F)(F)[C@@]1(O)CC[C@H]2[C@@H](CC(=O)[C@@H]2CCCCCCC(=O)O)O1 | inactive
10 | O=C(O)CCC/C=C\C[C@@H]1[C@@H](/C=C/[C@@H](O)COc2cccc(Cl)c2)[C@H](O)C[C@@H]1O | inactive
11 | CC(C)N=c1cc2n(-c3ccc(Cl)cc3)c3ccccc3nc-2cc1Nc1ccc(Cl)cc1 | inactive
12 | NC(=O)OC[C@@H]1[C@H](NC(=O)/C(=N\OCC(=O)O)c2csc(N)n2)C(=O)N1S(=O)(=O)O | inactive
13 | NC(Cc1ccccc1)C(=O)O (stereo not given) | inactive
14 | C/C(=C(\CCOC(=O)c1ccccc1)SS/C(CCOC(=O)c1ccccc1)=C(/C)N(C=O)Cc1cnc(C)nc1N)N(C=O)Cc1cnc(C)nc1N | inactive
15 | CC1=C(/C=C/C(C)=C/C=C/C(C)=C/C=C/C=C(C)/C=C/C=C(C)/C=C/C2=C(C)C(=O)CCC2(C)C)C(C)(C)CCC1=O | inactive
16 | COc1cc2[nH]c(C)c(CCN3CCN(c4ccccc4)CC3)c2cc1OC | inactive
17 | COC(=O)CCC[N+](C)(C)C | inactive
18 | CNC(=O)c1c(I)c(C(=O)NCC(=O)Nc2c(I)c(C(=O)O)c(I)c(C(=O)NCCO)c2I)c(I)c(N(C)C(C)=O)c1I | inactive
19 | CC(C)N1CCN(c2ccc(OC[C@H]3CO[C@](Cn4cncn4)(c4ccc(Cl)cc4Cl)O3)cc2)CC1 | inactive
20 | CCCCCCCCCCCCCCCCOCCOCCOCCOCCOCCOCCOCCOCCOCCOCCOCCOCCOCCOCCOCCOCCOCCOCCOCCOCCO | inactive

Row | Compound | Potency
21 | CC1(C)[C@@H]2CC[C@@]1(C)[C@H](OC(=O)CSC#N)C2 | inactive
22 | OC[C@H]1O[C@@H](O[C@H]2[C@H](O)[C@@H](O)[C@H](O)O[C@@H]2CO)[C@H](O)[C@@H](O)[C@@H]1O | inactive
23 | COc1ccc(CCNC[C@H](O)c2ccc(O)cc2)cc1OC | inactive
24 | O=C(O)[C@@H](O)[C@H](O)[C@H](O)[C@@H](O)C(=O)O (tested in a mixture with another compound) | inactive
25 | CC(O)[C@@H]1NC(=O)[C@H](CCCCN)NC(=O)[C@@H](Cc2c[nH]c3ccccc23)NC(=O)[C@H](Cc2ccccc2)NC(=O)[C@@H](NC(=O)[C@H](N)Cc2ccccc2)CSSC[C@@H](C(=O)N[C@H](CO)[C@@H](C)O)NC1=O (stereo not given in full) | inactive
26 | CN1[C@@H]2CC[C@H]1CC(OC(c1ccccc1)c1ccccc1)C2 (stereo not given in full) | inactive
27 | O=C(O[C@H]1CN2CCC1CC2)N1CCc2ccccc2[C@@H]1c1ccccc1 | inactive
28 | Cc1cccc(Nc2ncccc2C(=O)O)c1C | inactive
29 | COc1ccc(CC2c3cc(OC)c(OC)cc3CC[N+]2(C)CCC(=O)OCCCCCOC(=O)CC[N+]2(C)CCc3cc(OC)c(OC)cc3C2Cc2ccc(OC)c(OC)c2)cc1OC (stereo not given) | inactive
30 | COc1ccc(C[C@H](C)NC[C@@H](O)c2ccc(O)c(NC=O)c2)cc1 | inactive
31 | CCOC(=O)c1c[nH]c2cc(OCC(C)C)c(OCC(C)C)cc2c1=O | inactive
32 | Cn1nnnc1SCC1=C(C(=O)O)N2C(=O)[C@@H](NC(=O)[C@H](O)c3ccccc3)[C@H]2SC1 | inactive
33 | CN1CCc2c(c3ccccc3n2Cc2ccccc2)C1 | inactive
34 | C#C[C@]1(OC(C)=O)CC[C@H]2[C@@H]3CCC4=CC(=O)CC[C@@H]4[C@H]3CC[C@@]21C | inactive
35 | CC1(C)S[C@@H]2[C@H](NC(=O)C(N)c3ccccc3)C(=O)N2[C@H]1C(=O)OC1OC(=O)c2ccccc21 (stereo not given in full) | inactive
36 | CCCCCCCCCCCCCCCCCCOP(=O)([O-])OC1CC[N+](C)(C)CC1 | inactive
37 | Nc1ncnc2c1ncn2[C@@H]1O[C@H](COP(=O)(O)OP(=O)(O)OP(=O)(O)O)[C@@H](O)[C@H]1O | inactive
38 | S=C1SCN(Cc2ccccc2)CN1Cc1ccccc1 | inactive
39 | CN(C(=O)CO)c1c(I)c(C(=O)NCC(O)CO)c(I)c(C(=O)NCC(O)CO)c1I (stereo not given) | inactive
40 | CC(C)Cc1ccc([C@@H](C)C(=O)NS(C)(=O)=O)cc1 | inactive
